Test results: the supplement of paper PMC9262897, “Low-cost anti-mycobacterial drug discovery using engineered E. coli” (Nature Communications, 2022)
Counter-ions that a name gives are not always drawn. ± gives the standard deviation of the averaged measurements.

Tests used:
Experiment in all cases: growth (OD600 after 10 h); higher = more growth (less inhibition)
[1] = system: E. coli TESEC Alr+ wild-type control; settings: compound 0.1 mM; raw OD600 reference: median of DMSO wells 0.241, cell-free background 0.041
Procedure: (§1)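 TESEC Mtb Alr E. coli, or the Alr+ wild-type control, in 384-well plates with Prestwick library compounds at 0.1 mM and 1% DMSO, across arabinose induction levels of 1E3 to 1E7 nM. Growth is read as OD600 after 10 h at 37 °C in triplicate biological replicates.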

E. coli TESEC Mtb Alr [2] = settings: compound 0.1 mM
Procedure: as §1

E. coli TESEC Mtb Asd = settings: compound 0.1 mM
Procedure: (§2)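 TESEC E. coli strains in which the native enzyme is deleted and replaced by arabinose-inducible Mtb Asd, DapB, CysH or TrpD, each grown in its selective medium. Strains were screened against the Prestwick library at 0.1 mM and 1% DMSO in 384-well format at low and high arabinose induction. Growth is read as OD600 after 10 h in triplicate.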

[3] = system: E. coli TESEC Alr+ wild-type control; settings: compound 0.1 mM; raw OD600 reference: median of DMSO wells 0.49, cell-free background 0.052
Procedure: (§3)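 TESEC Mtb Alr E. coli (ΔaraC ΔtolC ΔentC Δalr ΔdadX, arabinose-inducible Mtb Alr) or the Alr+ wild-type control strain, grown in defined M9-fructose medium without D-alanine in 96-well plates with Prestwick library compounds at 0.1 mM and 1% DMSO. Low Alr induction is 0.1 µM arabinose and high induction is 10 mM arabinose.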

E. coli TESEC Mtb Alr [4] = settings: compound 0.1 mM; remark: listed apart in the source
Procedure: as §3

E. coli TESEC Mtb DapB = settings: compound 0.1 mM
Procedure: as §2

[5] = arabinose 1000 nM, raw OD600 reference: median of DMSO wells 0.294, cell-free background 0.041
[6] = arabinose 10000 nM, raw OD600 reference: median of DMSO wells 0.264, cell-free background 0.041
[7] = arabinose 100000 nM, raw OD600 reference: median of DMSO wells 0.201, cell-free background 0.041
[8] = arabinose 1000000 nM, raw OD600 reference: median of DMSO wells 0.193, cell-free background 0.041
[9] = arabinose 10000000 nM, raw OD600 reference: median of DMSO wells 0.146, cell-free background 0.041
[10] = arabinose induction (level): High, raw OD600 reference: median of DMSO wells 0.331, cell-free background 0.041
[11] = arabinose induction (level): Low, raw OD600 reference: median of DMSO wells 0.417, cell-free background 0.041
[12] = arabinose 100 nM, raw OD600 reference: median of DMSO wells 0.413, cell-free background 0.052
[13] = arabinose 10000000 nM, raw OD600 reference: median of DMSO wells […], cell-free background 0.052

Row | Structure (SMILES) | growth [1] | growth (E. coli TESEC Mtb Alr [2]; [5]) | growth (E. coli TESEC Mtb Alr [2]; [6]) | growth (E. coli TESEC Mtb Alr [2]; [7]) | growth (E. coli TESEC Mtb Alr [2]; [8]) | growth (E. coli TESEC Mtb Alr [2]; [9]) | growth (E. coli TESEC Mtb Asd; [10]) | growth (E. coli TESEC Mtb Asd; [11]) | growth [3] | growth (E. coli TESEC Mtb Alr [4]; [12]) | growth (E. coli TESEC Mtb Alr [4]; [13]) | growth (E. coli TESEC Mtb DapB; arabinose induction (level): High, raw OD600 reference: median of DMSO wells […], cell-free background 0.041) | growth (E. coli TESEC Mtb DapB; arabinose induction (level): Low, raw OD600 reference: median of DMSO wells 0.227, cell-free background 0.041)
1 | CC(C)[C@H](N)C(=O)OCCOCn1cnc2c(=O)nc(N)[nH]c21 [Valacyclovir hydrochloride] | 0.243 ± 0.0038 | 0.302 ± 0.0067 | 0.2661 ± 0.0012 | 0.22 ± 0.039 | 0.195 ± 0.0058 | 0.144 ± 0.0025 | 0.258 ± 0.006 | 0.365 ± 0.054 | 0.533 ± 0.17 | 0.408 ± 0.0084 | 0.369 ± 0.0047 | – | –
2 | CN1CCCC(CC2c3ccccc3Sc3ccccc32)C1 (stereo not given) [Metixene hydrochloride] | 0.0422 ± 0.00059 | 0.0424 ± 0.0015 | 0.0424 ± 0.00036 | 0.04217 ± 0.00038 | 0.04163 ± 0.00021 | 0.044 ± 0.0005 | 0.0629 ± 0.015 | 0.053 ± 0.0011 | 0.0609 ± 0.015 | 0.401 ± 0.0069 | 0.055 ± 0.0024 | – | –
3 | CC(=O)OC[C@H]1O[C@@H]([S-])[C@H](OC(C)=O)[C@@H](OC(C)=O)[C@@H]1OC(C)=O.CCP(CC)CC.[Au+] [Auranofin] | 0.0481 ± 0.0033 | 0.04847 ± 0.00021 | 0.0451 ± 0.00026 | 0.0634 ± 0.012 | 0.0436 ± 0.00056 | 0.0467 ± 0.00053 | 0.0525 ± 0.0026 | 0.0514 ± 0.0016 | – | 0.0775 ± 0.008 | 0.056 ± 0.00069 | 0.0674 ± 0.019 | 0.111 ± 0.019
4 | COCCc1ccc(OCC(O)CNC(C)C)cc1 (racemic) [Metoprolol-(+,-) (+)-tartrate salt] | 0.225 ± 0.0047 | 0.306 ± 0.018 | 0.266 ± 0.014 | 0.203 ± 0.013 | 0.199 ± 0.0081 | 0.141 ± 0.0035 | 0.311 ± 0.028 | 0.466 ± 0.038 | 0.494 ± 0.11 | 0.399 ± 0.008 | 0.3498 ± 0.0028 | – | –
5 | COc1cc(N)c(Cl)cc1C(=O)NC1CCN(Cc2ccccc2)CC1 [Clebopride maleate] | 0.19 ± 0.002 | 0.263 ± 0.0076 | 0.24 ± 0.005 | 0.171 ± 0.016 | 0.132 ± 0.0034 | 0.129 ± 0.0055 | 0.163 ± 0.016 | 0.277 ± 0.036 | 0.474 ± 0.027 | 0.397 ± 0.0065 | 0.314 ± 0.016 | – | –
6 | O=C(C1CCCCC1)N1CC(=O)N2CCc3ccccc3C2C1 (stereo not given) [Praziquantel] | 0.207 ± 0.0042 | 0.251 ± 0.0052 | 0.237 ± 0.015 | 0.214 ± 0.021 | 0.167 ± 0.01 | 0.141 ± 0.0052 | 0.391 ± 0.074 | 0.278 ± 0.026 | 0.447 ± 0.019 | 0.382 ± 0.0029 | 0.37 ± 0.025 | – | –
7 | CN(C)CCC(c1ccccc1)c1ccccn1 (stereo not given) [Pheniramine maleate] | 0.241 ± 0.014 | 0.289 ± 0.0087 | 0.242 ± 0.0091 | 0.191 ± 0.0028 | 0.162 ± 0.0033 | 0.14 ± 0.0047 | 0.248 ± 0.064 | 0.408 ± 0.014 | 0.455 ± 0.059 | 0.41 ± 0.006 | 0.345 ± 0.015 | – | –
8 | COc1ccc2[nH]cc(CCNC(C)=O)c2c1 [Melatonin] | 0.246 ± 0.0061 | 0.29 ± 0.0068 | 0.27 ± 0.005 | 0.204 ± 0.029 | 0.183 ± 0.0071 | 0.1406 ± 0.0012 | 0.252 ± 0.066 | 0.348 ± 0.11 | 0.521 ± 0.086 | 0.409 ± 0.01 | 0.354 ± 0.013 | – | –
9 | Nc1ccc(C(=O)NCC(=O)O)cc1 [Aminohippuric acid] | 0.246 ± 0.011 | 0.297 ± 0.018 | 0.2604 ± 0.0024 | 0.186 ± 0.022 | 0.189 ± 0.006 | 0.138 ± 0.0027 | 0.372 ± 0.047 | 0.464 ± 0.01 | 0.6256 ± 0.0055 | 0.408 ± 0.015 | 0.3487 ± 0.0013 | – | –
10 | CC(C(=O)O)c1cccc(Oc2ccccc2)c1 (stereo not given) [Fenoprofen calcium salt dihydrate] | 0.22 ± 0.0072 | 0.267 ± 0.013 | 0.266 ± 0.0086 | 0.147 ± 0.0054 | 0.192 ± 0.0067 | 0.134 ± 0.0015 | 0.361 ± 0.075 | 0.322 ± 0.042 | 0.489 ± 0.089 | 0.397 ± 0.009 | 0.255 ± 0.0093 | – | –
11 | CCCCC[C@H](O)/C=C/[C@H]1[C@H](O)CC(=O)[C@@H]1CCCCCCC(=O)O [Alprostadil] | 0.215 ± 0.0055 | 0.284 ± 0.0052 | 0.23 ± 0.0057 | 0.176 ± 0.0091 | 0.163 ± 0.0042 | 0.126 ± 0.0061 | 0.243 ± 0.046 | 0.279 ± 0.082 | 0.503 ± 0.07 | 0.364 ± 0.018 | 0.299 ± 0.017 | – | –
12 | NCCC[C@H](N)CC(=O)N[C@H]1CNC(=O)[C@H]([C@H]2C[C@H](O)NC(N)=N2)NC(=O)/C(=C/NC(N)=O)NC(=O)[C@H](CO)NC(=O)[C@H](CO)NC1=O [Viomycin sulfate] | 0.178 ± 0.011 | 0.251 ± 0.012 | 0.1314 ± 0.0004 | 0.138 ± 0.0014 | 0.112 ± 0.0031 | 0.143 ± 0.0015 | 0.281 ± 0.032 | 0.268 ± 0.016 | 0.193 ± 0.13 | 0.226 ± 0.14 | 0.0681 ± 0.0071 | – | –
13 | CCOC(=O)N1CCC(=C2c3ccc(Cl)cc3CCc3cccnc32)CC1 [Loratadine] | 0.146 ± 0.0043 | 0.17 ± 0.0039 | 0.205 ± 0.0047 | 0.173 ± 0.0098 | 0.0897 ± 0.0023 | 0.103 ± 0.0051 | 0.175 ± 0.01 | 0.246 ± 0.023 | 0.402 ± 0.0043 | 0.391 ± 0.0066 | 0.0517 ± 0.00062 | – | –
14 | CC[C@H]1OC(=O)C[C@@H](O)[C@H](C)[C@@H](O[C@@H]2O[C@H](C)[C@@H](O[C@H]3C[C@@](C)(O)[C@@H](O)[C@H](C)O3)[C@H](N(C)C)[C@H]2O)[C@@H](CC=O)C[C@@H](C)C(=O)/C=C/C(C)=C/[C@@H]1CO[C@@H]1O[C@H](C)[C@@H](O)[C@@H](OC)[C@H]1OC [Tylosin] | 0.04133 ± 5.8e-05 | 0.0588 ± 0.0023 | 0.0397 ± 0.00017 | 0.0503 ± 0.0012 | 0.03953 ± 0.00032 | 0.0429 ± 0.0013 | 0.0667 ± 0.004 | 0.0597 ± 0.0035 | 0.0591 ± 0.00044 | 0.249 ± 0.12 | 0.0521 ± 0.00046 | – | –
